# Experimental data: paper PMC5540273 (PLoS ONE, 2017)
# Key:
# Conditions in all cases: concentration: 1 μM, replicates: in singlicate; n = 1
# [1] = test system: MAP4K2
# [2] = test system: MAP4K3
# [3] = test system: MAP4K4
# [4] = test system: MAP4K5
# [5] = test system: MAPKAPK2
# [6] = test system: MAPKAPK5
# [7] = test system: MARK1
# [8] = test system: MARK2
# [9] = test system: MARK3
# [10] = test system: MARK4
# 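Further: KINOMEscan kinase panel screen.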
SMILES,%Inh [1],%Inh [2],%Inh [3],%Inh [4],%Inh [5],%Inh [6],%Inh [7],%Inh [8],%Inh [9],%Inh [10]
COc1cc2ncnc(Nc3cccc(Br)c3)c2cc1OC.Cl [GI230329],0%,0%,0%,0%,0%,0%,0%,0%,0%,5%
COc1ccc(Nc2nccc(N3CCC(NC(=O)C(C)c4ccc(Cl)cc4)C3)n2)cc1 (centres unmarked) [GSK1379735],0%,11%,4%,0%,32%,0%,0%,0%,12%,0%
CCc1ccc(-c2ccc3c(c2)-c2n[nH]cc2S(=O)(=O)N3C)cc1,0%,15%,15%,12%,0%,0%,0%,0%,0%,0%
CC[C@@H]1CO[C@H](C(=O)Nc2ccccc2)CN1c1cc(-c2ccc3c(N)n[nH]c3c2)nc(NC)n1 [GSK2376236],0%,0%,0%,0%,0%,0%,0%,5%,0%,0%
Cc1ccc(NC(=O)c2ccc(Cl)cc2)cc1-c1ccc(C(=O)Nc2ccncc2)cc1 [GSK1398467],0%,0%,13%,3%,24%,0%,36%,80%,0%,0%
COC(=O)c1cccc(NC(=O)NC2CCN(c3ccnc(Nc4ccc(OC)cc4)n3)C2)c1 (centres unmarked) [GSK1379746],0%,0%,0%,0%,14%,0%,0%,0%,4%,0%
COc1cccc(C2=C(Nc3cc(Cl)c(O)c(Cl)c3)C(=O)NC2=O)c1 [SB-390767],0%,0%,0%,1%,15%,0%,0%,0%,0%,0%
COc1nccc(-c2c(-c3ccc(F)cc3)ncn2CCCN2CCOCC2)n1 [SB-282852],0%,0%,0%,0%,5%,0%,0%,7%,24%,0%
CCn1c(-c2ccccc2)nc2cnccc21 [SB-733416],0%,9%,18%,8%,34%,0%,13%,0%,10%,26%
COc1ccc(Nc2nccc(N3CCC(NC(=O)c4cc5ccccc5s4)C3)n2)cc1 (centres unmarked) [GSK1379738],0%,2%,0%,0%,0%,0%,0%,0%,3%,0%
FC(F)(F)c1ccccc1-c1cc(-c2c[nH]nc2-c2ccccn2)ccn1 [GW679396],0%,0%,10%,3%,0%,8%,0%,0%,0%,12%
CN1c2ccc(-c3ccc(C(N)=O)cc3)cc2-c2[nH]ncc2S1(=O)=O,1%,6%,29%,23%,0%,0%,14%,0%,0%,27%
O=C1NC(=O)C(c2ccc(Cl)cc2)=C1Nc1cccc(Cl)c1 [SB-317651],6%,1%,0%,0%,0%,0%,0%,13%,6%,0%
CNC(=O)c1ccc(C)c(-n2c(C)cc(OCc3ccc(F)cc3F)c(Br)c2=O)c1,0%,0%,0%,0%,0%,0%,0%,1%,0%,0%
COC(=O)C(NC(=O)NC1CCN(c2ccnc(Nc3ccc(F)cc3)n2)C1)c1ccccc1 (centres unmarked) [GSK1379712],0%,0%,1%,2%,18%,6%,0%,7%,1%,8%
Fc1ccc(-c2nc3n(c2-c2ccncc2)CCS3)cc1 [GI98581],0%,0%,26%,11%,1%,0%,0%,0%,0%,12%
Cc1nccc(-c2c(-c3ccc(F)cc3)ncn2CCCN2CCOCC2)n1.Cl [SB-282975],0%,1%,30%,37%,0%,4%,0%,4%,7%,45%
